# Screening results deposited in PubChem BioAssay by The Scripps Research Institute Molecular Screening Center.
# hcDAF-12 act: H. contortus DAF-12 nuclear receptor activators, primary screen, cell-based, luminescence, HEK293, lit1-tk-luc reporter. HEK293 hcDAF-12 lit1-tk-luc reporter; 0% DMSO, 100% Δ7-dafachronic acid. activation, % at 6.8 µM. 1.4% of 370,000 active;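 active means activation above the mean of all tested compounds plus 3 SD, cut at about 5.5% in these data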
# ssDAF12 agonist: S. stercoralis DAF-12 nuclear receptor activators, primary screen, cell-based, luminescence, HEK293, GRIP1 co-expression, lit1-tk-luc; HEK293 ssDAF-12/GRIP1 lit1-tk-luc reporter; % of 3 µM dafachronic acid response; activation, % at 6.8 µM; 1% of 370,000 active;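 active means activation above the mean over all tested compounds plus 3 SD, cut at about 0.9% in these data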
# DAX1 inh-1: DAX1 (NR0B1) inhibitors on StAR promoter, primary screen, cell-based, luminescence, SF-1 (NR5A1), full-length DAX-1. HEK293T StAR-luciferase reporter, SF-1/DAX-1 repression relief. inhibition, % at 6.8 µM. 1.1% of 370,000 active. AID 652010, 2013;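 active means inhibition above the mean over all tested compounds plus 3 SD, cut at about 3.6% in these data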;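 further: higher inhibition means more luminescence from relief of DAX-1 repression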
# hgDAF12 agonist: H. glycines DAF-12 receptor agonists, primary screen, cell-based, luminescence, HEK293, GAL4 fusion, UAS-luciferase; Nuclear hormone receptor DAF-12 (Heterodera glycines), GAL4 fusion; HEK293 GAL4-hgDAF12 UAS-luciferase reporter, agonist luminescence; normalized to butyrate control; activation, % at 6.8 µM; 1.8% of 370,000 active; AID 687014, 2013;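 active means activation above a cutoff set at the mean of all screened compounds plus 3 SD, cut at about 10% in these data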
# DAX1 inh-2: DAX1 (NR0B1) inhibitors, primary screen, cell-based, HEK293, Gal4-DAX1, luciferase luminescence. Nuclear receptor subfamily 0 group B member 1 (Homo sapiens), P51843. HEK293 Gal4-DAX1 luciferase reporter. inhibition, % at 6.75 µM. 0.99% of 340,000 active. AID 504766, 2011;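 active means inhibition above the mean over all tested compounds plus 3 SD, cut at about 4.2% in these data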;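 further: inhibition shows as a rise in luminescence from relieved DAX1 repression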
# Target sequence (P51843 207-470 limits assumed): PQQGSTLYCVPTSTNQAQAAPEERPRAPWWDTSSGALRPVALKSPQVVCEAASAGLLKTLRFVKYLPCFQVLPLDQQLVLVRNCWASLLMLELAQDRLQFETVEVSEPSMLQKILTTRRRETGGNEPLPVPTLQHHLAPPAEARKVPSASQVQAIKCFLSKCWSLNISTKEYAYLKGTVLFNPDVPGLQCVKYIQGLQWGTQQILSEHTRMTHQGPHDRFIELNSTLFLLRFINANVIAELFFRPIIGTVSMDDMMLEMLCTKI
# GAA850 FXN act: FXN promoter activators, primary screen, cell-based, luciferase luminescence, HEK293 lucGAA850. 0.56% of 360,000 active. activation, % at 6 µM. HEK293 lucGAA850 FXN promoter luciferase reporter, 24 h; percent of 10 µM SAHA response;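 active means activation above the average of all compounds screened plus 3 SD, cutoff fixed separately per campaign, cut at about 7.5% in these data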
# LXRb hcDAF ctr: LXR agonists, Gal4 luciferase reporter, confirmation, counter-screen for hcDAF-12 agonist project, cell-based, luminescence, HEK293, H. contortus campaign; AID 743027, 2013; activation, % at 6.8 µM; shares compounds with hcDAF-12 act; HEK293 Gal4-LXR tk-luc reporter, 24 h; normalized: DMSO 0%, positive control 100%; 3,400 tested, under 10 active;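 active means mean percent activation of the reporter above a cutoff set as the average over tested compounds plus their standard deviation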
# hcDAF12 conf: H. contortus DAF-12 receptor agonists, confirmation, cell-based, luminescence, HEK293, lit1-tk-luc, triplicate; AID 743032, 2013; 61% of 3,400 active; shares compounds with hcDAF-12 act; activation, % at 6.8 µM; HEK293 hcDAF-12 lit1-tk-luc reporter; % of Δ7-dafachronic acid response;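 active means mean activation across triplicate tests above the threshold derived from the earlier primary screen, cut at about 5.5% in these data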
# Numbers stand for hits; 0 = inactive; - = no result given. Only some compounds are listed: those with a hit (about 4.5% of all), similar ones and a draw of the others.
SMILES,hcDAF-12 act,ssDAF12 agonist,DAX1 inh-1,hgDAF12 agonist,DAX1 inh-2,GAA850 FXN act,LXRb hcDAF ctr,hcDAF12 conf
N#CC1=C(N)Oc2c(ccc3ccccc23)C1c1ccsc1 (configuration not stated),7.1,0.9,0,11.8,0,0,0,0
Fc1cccc(-c2csc(-c3ccno3)n2)c1,0,0,0,0,0,0,-,-
CC(CC(=O)N1CCc2ccccc21)n1cccn1 (configuration not stated),11,0,0,0,0,0,0,5.7
COCCN1CC(=O)N2C(c3cccc(C)c3)c3[nH]c4ccccc4c3C[C@H]2C1=O (some centres not stated),9.6,0,0,0,0,0,0,0
COC(=O)[C@]12C[C@H](CC(=O)NCCCCc3ccccc3)C(=O)N(Cc3ccc4c(c3)OCO4)C1=C[C@H](C(C)C)O[C@@H]2C1CC1,0,0,0,0,-,-,-,-
COc1ccc(CCN2CN(S(=O)(=O)c3ccc(C)cc3)c3nc4ccccc4nc32)cc1OC,0,0,0,0,0,0,-,-
CCOc1ccc(C2/C(=C(/O)c3ccc(S(=O)(=O)N4CCCCC4)cc3)C(=O)C(=O)N2CCCOC)cc1OC (configuration not stated),0,0,0,0,0,0,-,-
Cc1noc(C)c1S(=O)(=O)N(CC(=O)N1CCn2c1nc1ccccc12)c1ccc(C(C)C)cc1,8.4,0,0,0,0,0,0,0
Cc1nc(C(=O)NNC(=O)c2ccc(Cl)cc2)c(C(F)(F)F)o1,0,0,0,0,0,0,-,-
COc1ccccc1-n1cnc2cc(NCc3ccccn3)ccc21,0,0,0,0,0,0,-,-
CCc1cc2c(N[C@@H](Cc3c[nH]c4ccccc34)C(=O)O)ncnc2s1,8.0,0,0,0,0,0,0,0
CCSc1ncc(/C=N/Nc2ccc(Cl)cc2)n1C,12,1.6,0,0,0,0,0,10.0
COC(=O)[C@]12C[C@H](CC(=O)NCCCCc3ccccc3)C(=O)N(Cc3ccc(Cl)cc3Cl)C1=C[C@H](COCc1ccccc1)O[C@@H]2C,0,0,0,0,-,-,-,-
Cn1c(C=O)c(-c2ccc3cc[nH]c3c2)c2ccccc21,7.7,0,0,0,0,0,0,0
Cc1nnc(NC(=O)c2cccc(F)c2)s1,0,0,0,0,0,0,-,-
COc1ccc(CNCc2cc3c(cc2[N+](=O)[O-])OCO3)cc1,9.4,0,0,0,0,0,0,0
CCc1nnn2c1Cn1c3ccccc3c(=O)n1[C@@H](C)C2,0,0,0,0,-,-,-,-
COc1ccc(Cl)cc1C(=O)NCC(c1ccco1)N(C)C (configuration not stated),7.3,0,0,0,0,0,0,0
COc1ccc(/C(N)=N/OC(=O)Cc2cccs2)cc1OC,14.2,0,0,0,0,0,0,0
COc1ccc(-c2nc3ccccc3c(=O)n2CCOc2ccccc2C)cc1,6.6,0,0,0,6.9,0,0,0
CSc1ccccc1-c1nnc(-c2ccccc2)o1,12,2.2,4.4,13,0,0,0,12
C[C@@H]1CN([C@@H](C)CO)C(=O)c2cc(NC(=O)c3ccncc3)ccc2O[C@@H](C)CCCCO[C@@H]1CN(C)C(=O)Cc1ccccc1,0,0,0,0,0,0,-,-
Cc1cc(C)n2ncc(C(=O)Nc3ccc4c(c3)CCC4)c2n1,6.8,0,-,0,-,-,0,6.2
CCN(CC)CCN1C(=O)C(=O)/C(=C(/O)c2ccc(OC(C)C)cc2)C1c1cccs1 (configuration not stated),0,0,0,0,0,0,-,-
O=C(NCc1ccccc1Cl)c1ccc2ccccc2n1,7.7,1.1,0,11,0,0,0,9.1
SMILES,hcDAF-12 act,ssDAF12 agonist,DAX1 inh-1,hgDAF12 agonist,DAX1 inh-2,GAA850 FXN act,LXRb hcDAF ctr,hcDAF12 conf
Fc1cccc(Cl)c1/C=C/c1cnc2ccccc2n1,20.4,2.0,0,15.9,0,0,0,21.9
COC(=O)[C@]12C[C@H](CC(=O)NCc3cccs3)C(=O)N(Cc3ccc(Cl)cc3Cl)C1=C[C@H](C(C)(C)C)O[C@@H]2C,0,0,0,0,-,-,-,-
COc1cccc(-n2c(SCC(=O)N3CCCCC3)nc3c([nH]c4ccccc43)c2=O)c1,7.0,0,0,0,0,0,0,0
Cc1ccc(C)c2c1c1ccccc1n2C,0,0,0,0,0,0,-,-
Cc1cccc(C(=O)NNC(=O)/C=C/C(=O)O)c1,8.6,0,0,0,0,0,0,0
COc1ccc([C@H](C#Cc2ccccc2)CC(=O)O)cc1OC1CCCC1,0,0,0,0,-,-,-,-
CC(=O)c1cccc(NC(=S)Nc2cccc3ccccc23)c1,0,0,0,0,0,0,-,-
CCN(CC)CCCNC(=O)c1cc2c(-c3ccc(Cl)cc3)nn(C)c2s1,6.6,0,0,0,5.5,0,0,6.7
O=C(/C(=C(\[O-])c1ccccc1)[n+]1ccc2ccccc2c1)c1ccccc1,8.1,0,0,0,0,0,0,0
CCOc1ccccc1C(=O)NCC(=O)Nc1ccc(-c2ccccc2)cc1,6.6,0,0,0,0,0,0,0
COc1ccc(CNC(=O)C2CCCN(c3nc4ccccc4o3)C2)cc1 (configuration not stated),0,0,0,0,-,-,-,-
O=C(/C=C/Sc1ccccc1)c1ccccc1,0,0,0,0,0,0,-,-
C(=C\c1ccco1)/c1ccc2ccccc2n1,7.3,0,0,0,-,0,0,13.2
CCC(=O)Oc1ccc(C(=O)Nc2ccccc2C(=O)NCC(C)C)cc1,0,0,0,0,0,0,-,-
CN(C)CCNC(=O)C(=O)C1C(=O)Nc2ccccc21 (configuration not stated),8.0,0.9,0,0,-,-,0,0
COc1ccc(-c2nc(C#N)c(NCc3ccc(C)cc3)o2)cc1OC,0,0,0,0,0,0,-,-
COC(=O)C1=C(C(=O)OC)[C@]2([C@H]3CC=CCN[C@@H](Cc4ccccc4)C(=O)N3Cc3ccccc3)C=C[C@H]1O2,0,0,0,0,0,0,-,-
Cc1ccsc1/C=N/NC(=O)c1ccccn1,10.2,0,0,0,0,0,0,0
